Assay outcomes from PubChem.
Only some compounds are listed: those with a hit (about 21% of all), similar ones and a draw of the others.
CHX counter-1 – Cycloheximide Counterscreen for Small Molecule Inhibitors of Shiga Toxin; cell reporter, cycloheximide protein synthesis inhibition counterscreen; max response, %; 300,000 compounds, 12% hits; in the data active = max response mostly above about 13%, no sharp cut-off; inactive = mostly below about 14%; also: read at 38.3 µM for the half of the compounds with a filed dose; 0% is about no effect
Pf growth 96h – Primary qHTS for delayed death inhibitors of the malarial parasite plastid, 96 hour incubation; P. falciparum luciferase reporter growth, 96 h; Potency, µM (top dose mostly 28.7 µM), for inactives: top-dose activity change, negative = inhibition, hits mostly inhibitors; 320,000 compounds, 6.9% hits; AID 504834, 2011; also: potency is read from the fitted curve at half-maximal effect; % is scaled to controls: 0 for no effect and ±100 for the full control effect
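Luminescence readout: decreased luciferase signal marks inhibited growth of reporter-expressing P. falciparum in infected red cells (2% hematocrit, 0.05% parasitemia final), exposed to compound two generations (96 h, 37 C, 5% CO2).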
Shiga toxin inh – A qHTS for Small Molecule Inhibitors of Shiga Toxin; Vero cells, Shiga toxin protein synthesis inhibition reporter; 290,000 compounds, 9.2% hits; inhibition, % at 38.7 µM; in the data active = inhibition mostly above about 28%, no sharp cut-off; inactive = mostly below about 43%; also: 0% is about no effect
HCV inh – qHTS Assay for Inhibitors of Hepatitis C Virus (HCV). Huh7.5.1 HCVcc-Cre infection, luciferase reporter, 44 h. Potency, µM (top dose mostly 41.8 µM), for the others: at the top dose activity change, negative = inhibition, most hits filed as inhibitors. 340,000 compounds, 3.4% hits. AID 651820, 2012; also: potency is read from the fitted curve at half-maximal effect; % is scaled to controls: 0 for no effect and ±100 for the full control effect
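Compounds are dispensed onto cells plated 4 h earlier at 1,000 per well, with HCVcc-Cre virus (about 0.5 moi) added next. Following 44 h of culture, luminescent signal is measured for 15 sec after 15 min with substrate at room temperature.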
AMA1-RON2 inh – qHTS for Inhibitors of AMA1-RON; Towards Development of Antimalarial Drug Lead: Primary Screen. Plasmodium falciparum AMA1 (3D7) - RON2 peptide interaction. AlphaScreen AMA1-biotinylated RON2 peptide binding. Potency, µM (top dose mostly 58.2 µM), without a hit: at the highest dose activity change, negative = inhibition, most hits filed as inhibitors. 360,000 compounds, 0.2% hits;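 also: potency is read from the fitted curve at half-maximal effect; 0% = vehicle wells and -100% = peptide control; nearly all actives have a fitted effect of over 45% in size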
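AMA1 (3D7) with his tag at 25 nM final met compounds first, then biotinylated RON2 peptide at 25 nM; detection used donor plus acceptor beads, 10 µg/mL apiece, read by AlphaScreen after 30 min at room temperature.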
Pf growth 48h – Primary qHTS for delayed death inhibitors of the malarial parasite plastid, 48 hour incubation. 310,000 compounds, 5.9% hits. P. falciparum luciferase growth in erythrocytes, 48 h. Potency, µM (series often up to 28.7 µM), for the others: at the top dose activity change, negative = inhibition, most hits filed as inhibitors; also: potency is read from the fitted curve at half-maximal effect; % is scaled to controls: 0 for no effect and ±100 for the full control effect
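Luminescence readout; reporter = integrated firefly luciferase in P. falciparum. RBC culture at 2% hematocrit, 0.1% parasitemia final, 37 C/5% CO2; decreased signal taken as growth inhibition.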
CHX counter-2 – Cycloheximide Counterscreen for Small Molecule Inhibitors of Shiga Toxin (Confirmatory); shares compounds with Shiga toxin inh; Cycloheximide counterscreen, protein synthesis reporter, Shiga toxin assay; Potency, µM (doses to about 38.3 µM), for inactives: top-dose activity (activation), actives largely listed as activators; 510 compounds, 3% hits; AID 2318, 2010; calls by dose curve; also: potency is read from the fitted curve at half-maximal effect; 0% is about no effect
Active calls of the source: *; ? = inconclusive; nt = not tested or not shown; ! = a repeat was not active; [ ] = remark or other dose. Unless noted, calls follow the shape of the dose curve; as a rule, active = well fitted curve in the direction sought with a large enough effect; inconclusive = small, poorly fitted or top-dose-only effect, or another doubt; inactive = no such curve, though single readings can be large; an effect the other way counts as inactive or inconclusive.

SMILES	CHX counter-1	Pf growth 96h	Shiga toxin inh	HCV inh	AMA1-RON2 inh	Pf growth 48h	CHX counter-2
COc1cccc(C(=O)NNC(=O)C(=O)Nc2ccc(C)cc2)c1	11	-1%	51	6%	81%	20%	nt
COc1ccc(-c2cc3nc(C)cc(N4CCN(C(=O)c5cccnc5)CC4)n3n2)cc1	nt	nt	nt	nt	0%	nt	nt
COc1ccc(-c2nc3ccccc3c(=O)n2N)cc1	-2	31%	15	14%	2%	35%	nt
CCCn1c(C)cc(/C=C(\C#N)C(=O)OCC(=O)Nc2ccc(OC)c(Cl)c2)c1C	12	?	61*	?	-18%	7%	4%
COc1ccc(C2=NN(CC(=O)NCC(OC)OC)C(=O)CC2)cc1	5	17%	-3	12%	-3%	-18%	nt
O=C(CSc1nnc(-c2ccccn2)o1)Nc1ccccc1C(F)(F)F	6	2%	63*	10%	63%	94%	4%
CCOC(=O)c1ccc(NC(=O)Nc2ccn(C)n2)cc1	13	-4%	47*	-4%	13%	-9%	?
COc1ccccc1/C=N/NC(=O)c1cccc2ccccc12	-3	?	nt	-2%	-10%	-3%	nt
O=C(Cc1ccc(F)cc1)Nc1cccc2cccnc12	-3	-15%	36*	-5%	-7%	15%	5%
O=c1c2ccccc2nc(SCc2cccc(F)c2)n1Cc1ccco1	1	7%	56*	?	6%	?	2%
Cc1ccc(NC(=O)c2ccc(Cn3cc(Br)cn3)o2)cc1	8	7%	38*	?	-11%	-12%	3%
COc1ccc([C@@H]2CC(=O)c3c(O)cc(O[C@@H]4O[C@H](CO)[C@@H](O)[C@H](O)[C@H]4O[C@@H]4O[C@@H](C)[C@H](O)[C@@H](O)[C@H]4O)cc3O2)cc1	-3	nt	-6	nt	nt	nt	nt
COC(=O)c1cccc(N(CC(=O)NC2CCCCC2)C(=O)CNC(=O)c2cccs2)c1	-4	16%	-4	14%	5%	?	nt
Cc1ccc(N(C)S(=O)(=O)c2ccc3c(c2)CC(C)N3C(=O)C2CC2)cc1 (stereo not drawn)	8	6%	-5	-21%	-3%	?	nt
CCCCN(C(=O)c1cc(S(=O)(=O)N2CCOCC2)ccc1N1CCOCC1)c1ccccc1	nt	nt	nt	nt	25%	nt	nt
CCn1c(SCc2nc3ccccc3[nH]2)nnc1-c1cccs1	2	-27%	-7	3%	0%	0%	nt
CCCCC1CN2CCc3c([nH]c4ccccc34)C2(C)C1 (stereo not drawn)	-3	23%	-11	?	-17%	?	nt
Cc1cc(C)c2c(n1)SCC(=O)N2CC(=O)Nc1ccc(C)c(C)c1	-1	17%	16*	8%	-5%	22%	0%
COc1ccccc1NC(=O)Cn1cc(C(=O)c2ccco2)c2ccccc21	5	8%	60*	?	5%	?	2%
COCCCn1c(SCC(=O)OC2CCCCC2)nnc1-c1cccs1	-1	-32%	86*	2%	18%	-16%	-2%
CCC(CC)C(=O)NN(C(=O)c1ccncc1)C1CC(=O)N(c2ccccc2)C1=O (stereo not drawn)	-2	14%	-3	-10%	-18%	10%	nt
COC(=O)c1sc(NC(=O)COc2cccc(C)c2)nc1C	-2	63%	28*	-18%	0%	26%	1%
COc1ccccc1-n1cnnc1SCC(=O)Nc1ccccc1	1	48%	62*	23%	4%	24%	6%
COc1cc(O)c2c(c1)oc(=O)c1c3cc(O)c(O)cc3oc21	21*!	nt	33*	nt	nt	nt	8%
Cn1c(N)c(S(=O)(=O)NCc2ccccc2)c(=O)n(C)c1=O	nt	nt	nt	22%	13%	nt	nt
